The supplement of paper PMC10849652
The full data set covers some 7,900 targets. This sample favours those with a hit. About 0.6% of all pairs of compound and target were hits. A number with no mark means an inactive call.

Assays:
Experiment in all cases: log2 fold change, soluble protein after heating vs DMSO (PISA); higher = thermal stabilisation; K562 cells, 10 uM, 30 min; active = over 0.2 and 3.5 SD of the protein, either way, in both replicates (recomputed)
[1] = compound: C#Cc1cccc(Nc2ncnc3cc(OCCOC)c(OCCOC)cc23)c1 [erlotinib]
Outline: (§1)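 Soluble protein was defined as the supernatant after 21,000xg for 90 min. It came from K562 cells at 2×10^6 cells/mL given 10 μM compound for 30 min, heated in aliquots for 3 min across 48°C-58°C, pooled, and extracted in PBS with 0.5% NP-40 at 4°C, and was quantified by TMTpro 16plex LC-MS/MS with equalised channel sums. Thermal stability against control samples, from duplicates, is reported as log2 fold change.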

[2] = compound: C/C(=N\NC(=O)C1=CC(=CC=C1)S(=O)(=O)N2CCOCC2)/C3=C(C=CC(=C3)Cl)O
Outline: as §1

[3] = compound: C1=CC(=C(C=C1Cl)C2=NC3=NC=CN=C3C(=N2)NC4=CC=NC=C4)F
Outline: as §1

[4] = compound: C1=CC(=CC=C1C2=NC3=C(N2)C=C(C=C3)C(=O)N)OC4=CC=C(C=C4)Cl
Outline: as §1

[5] = compound: C1=CC2=C(C=CC(=C2)/C=C\3/C(=O)NC(=NCC4=CC=CS4)S3)N=C1
Outline: as §1

[6] = compound: C1=CC2=NC=CN=C2C=C1/C=C/3\C(=O)NC(=O)S3
Outline: as §1

[7] = compound: C1=CC=C(C=C1)C2=NC(=C(N2)C3=CC=NC=C3)C4=CC(=C(C=C4)Cl)O
Outline: as §1

[8] = compound: C1=CC=C2C(=C1)C3=NNC4=CC=CC(=C43)C2=O
Outline: as §1

[9] = compound: C1CCN(C1)C(=O)NC2=CC=CC(=C2)NC3=NC=C(C(=N3)NCCC4=CN=CN4)Br
Outline: as §1

[10] = compound: C1CN(CCC1(CC2=CC=C(C=C2)Cl)N)C3=NC=NC4=C3C=CN4
Outline: as §1

Chain of UniProt P04049 (P04049 whole entry, looked up): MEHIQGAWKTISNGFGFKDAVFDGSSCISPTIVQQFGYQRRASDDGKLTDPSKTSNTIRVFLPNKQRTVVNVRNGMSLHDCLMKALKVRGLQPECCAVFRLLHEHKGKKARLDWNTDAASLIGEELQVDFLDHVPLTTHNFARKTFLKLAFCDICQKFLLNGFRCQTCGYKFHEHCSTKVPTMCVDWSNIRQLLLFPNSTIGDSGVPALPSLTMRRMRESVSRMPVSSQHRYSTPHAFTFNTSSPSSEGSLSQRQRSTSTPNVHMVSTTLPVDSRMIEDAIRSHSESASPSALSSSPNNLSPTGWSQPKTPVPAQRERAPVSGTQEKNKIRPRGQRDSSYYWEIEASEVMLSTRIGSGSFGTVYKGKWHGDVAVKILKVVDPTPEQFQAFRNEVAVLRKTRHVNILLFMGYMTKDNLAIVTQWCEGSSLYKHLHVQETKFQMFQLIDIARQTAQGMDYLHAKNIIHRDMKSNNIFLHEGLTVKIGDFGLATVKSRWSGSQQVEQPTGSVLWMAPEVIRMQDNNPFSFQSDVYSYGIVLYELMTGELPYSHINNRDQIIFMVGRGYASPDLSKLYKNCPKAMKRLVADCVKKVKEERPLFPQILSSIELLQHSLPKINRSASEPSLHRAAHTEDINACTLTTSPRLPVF
Chain of UniProt Q8NBN7 (Q8NBN7 whole entry, looked up): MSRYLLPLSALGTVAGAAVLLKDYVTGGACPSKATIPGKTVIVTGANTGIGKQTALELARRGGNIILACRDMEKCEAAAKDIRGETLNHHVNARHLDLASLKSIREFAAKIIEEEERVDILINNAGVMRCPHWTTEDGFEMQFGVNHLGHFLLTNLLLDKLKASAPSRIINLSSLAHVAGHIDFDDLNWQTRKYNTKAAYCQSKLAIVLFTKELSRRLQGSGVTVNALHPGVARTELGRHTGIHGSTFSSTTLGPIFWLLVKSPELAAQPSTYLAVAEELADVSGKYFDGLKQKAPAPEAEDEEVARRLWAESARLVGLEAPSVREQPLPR
Chain of UniProt P41440 (P41440 whole entry, looked up): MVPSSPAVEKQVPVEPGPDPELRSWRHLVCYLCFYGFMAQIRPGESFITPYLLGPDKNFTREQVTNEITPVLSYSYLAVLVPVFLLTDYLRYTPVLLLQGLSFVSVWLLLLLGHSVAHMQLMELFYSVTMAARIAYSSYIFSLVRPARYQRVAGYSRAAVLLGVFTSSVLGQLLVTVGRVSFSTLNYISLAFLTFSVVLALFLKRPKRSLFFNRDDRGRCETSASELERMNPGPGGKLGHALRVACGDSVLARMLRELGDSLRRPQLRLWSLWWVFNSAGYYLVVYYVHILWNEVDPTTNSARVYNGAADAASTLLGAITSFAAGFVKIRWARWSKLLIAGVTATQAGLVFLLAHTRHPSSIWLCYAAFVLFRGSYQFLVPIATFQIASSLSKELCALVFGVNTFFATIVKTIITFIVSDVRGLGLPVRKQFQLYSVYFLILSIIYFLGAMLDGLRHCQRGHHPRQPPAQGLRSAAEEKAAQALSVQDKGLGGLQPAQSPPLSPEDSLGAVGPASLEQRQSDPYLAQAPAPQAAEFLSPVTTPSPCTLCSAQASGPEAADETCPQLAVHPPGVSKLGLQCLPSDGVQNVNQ
Chain of UniProt O94979 (O94979 whole entry, looked up): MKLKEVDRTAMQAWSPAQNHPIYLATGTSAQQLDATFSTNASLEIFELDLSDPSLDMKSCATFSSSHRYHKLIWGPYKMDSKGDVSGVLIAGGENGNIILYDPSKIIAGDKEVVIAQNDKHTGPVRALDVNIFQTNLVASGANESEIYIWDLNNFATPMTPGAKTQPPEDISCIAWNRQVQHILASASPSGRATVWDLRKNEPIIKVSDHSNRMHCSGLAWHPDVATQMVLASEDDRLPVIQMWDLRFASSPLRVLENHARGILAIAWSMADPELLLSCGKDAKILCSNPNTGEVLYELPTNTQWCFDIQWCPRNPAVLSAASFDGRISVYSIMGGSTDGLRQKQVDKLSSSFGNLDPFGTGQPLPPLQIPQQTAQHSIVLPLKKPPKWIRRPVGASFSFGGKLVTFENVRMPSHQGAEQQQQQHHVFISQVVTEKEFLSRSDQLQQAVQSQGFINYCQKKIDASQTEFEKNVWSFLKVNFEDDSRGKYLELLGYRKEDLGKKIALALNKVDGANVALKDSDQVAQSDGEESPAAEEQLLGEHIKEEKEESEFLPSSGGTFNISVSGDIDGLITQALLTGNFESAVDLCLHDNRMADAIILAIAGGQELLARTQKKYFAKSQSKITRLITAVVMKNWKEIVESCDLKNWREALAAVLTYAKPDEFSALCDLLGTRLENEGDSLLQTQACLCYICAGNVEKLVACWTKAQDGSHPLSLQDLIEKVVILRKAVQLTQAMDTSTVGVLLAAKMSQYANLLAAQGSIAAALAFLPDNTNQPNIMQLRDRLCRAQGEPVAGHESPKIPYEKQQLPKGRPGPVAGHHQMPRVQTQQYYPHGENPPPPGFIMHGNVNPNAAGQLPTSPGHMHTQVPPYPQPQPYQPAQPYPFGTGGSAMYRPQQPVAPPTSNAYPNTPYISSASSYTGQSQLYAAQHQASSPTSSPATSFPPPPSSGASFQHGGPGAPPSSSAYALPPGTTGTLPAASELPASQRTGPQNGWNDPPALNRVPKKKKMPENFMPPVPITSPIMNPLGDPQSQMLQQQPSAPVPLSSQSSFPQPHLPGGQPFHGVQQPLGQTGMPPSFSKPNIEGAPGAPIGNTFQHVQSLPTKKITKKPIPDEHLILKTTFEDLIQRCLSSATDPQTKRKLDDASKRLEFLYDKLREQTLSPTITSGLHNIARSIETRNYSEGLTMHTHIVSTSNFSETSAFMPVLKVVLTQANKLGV
Chain of UniProt P11233 (P11233 whole entry, looked up): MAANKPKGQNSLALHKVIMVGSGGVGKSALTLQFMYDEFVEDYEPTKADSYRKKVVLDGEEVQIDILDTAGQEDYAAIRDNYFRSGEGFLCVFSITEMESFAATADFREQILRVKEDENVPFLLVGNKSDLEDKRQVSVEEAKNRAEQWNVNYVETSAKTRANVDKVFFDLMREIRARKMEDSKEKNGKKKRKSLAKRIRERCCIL
Chain of UniProt Q9BY42 (Q9BY42 whole entry, looked up): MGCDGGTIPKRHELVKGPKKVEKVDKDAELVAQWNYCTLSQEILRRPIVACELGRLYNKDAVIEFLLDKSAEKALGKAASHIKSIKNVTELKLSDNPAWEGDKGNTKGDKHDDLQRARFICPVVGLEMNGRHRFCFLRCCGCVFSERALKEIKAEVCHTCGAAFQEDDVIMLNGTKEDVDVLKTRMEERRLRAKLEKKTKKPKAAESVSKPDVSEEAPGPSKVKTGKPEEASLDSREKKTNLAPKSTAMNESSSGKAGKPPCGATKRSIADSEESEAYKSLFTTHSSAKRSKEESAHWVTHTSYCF
Chain of UniProt Q8WWV3 (Q8WWV3 whole entry, looked up): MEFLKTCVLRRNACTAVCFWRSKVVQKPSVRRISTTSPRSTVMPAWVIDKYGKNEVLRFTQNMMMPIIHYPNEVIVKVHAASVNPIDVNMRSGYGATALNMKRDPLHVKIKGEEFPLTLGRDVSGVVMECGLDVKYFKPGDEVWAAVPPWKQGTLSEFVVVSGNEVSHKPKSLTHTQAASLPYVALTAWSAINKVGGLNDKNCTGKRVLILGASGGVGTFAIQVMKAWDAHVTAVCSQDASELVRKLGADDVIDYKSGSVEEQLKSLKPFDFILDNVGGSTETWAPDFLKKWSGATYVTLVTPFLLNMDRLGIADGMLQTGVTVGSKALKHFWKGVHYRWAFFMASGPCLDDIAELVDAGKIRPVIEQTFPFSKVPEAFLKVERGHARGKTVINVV
Chain of UniProt P54136 (P54136 whole entry, looked up): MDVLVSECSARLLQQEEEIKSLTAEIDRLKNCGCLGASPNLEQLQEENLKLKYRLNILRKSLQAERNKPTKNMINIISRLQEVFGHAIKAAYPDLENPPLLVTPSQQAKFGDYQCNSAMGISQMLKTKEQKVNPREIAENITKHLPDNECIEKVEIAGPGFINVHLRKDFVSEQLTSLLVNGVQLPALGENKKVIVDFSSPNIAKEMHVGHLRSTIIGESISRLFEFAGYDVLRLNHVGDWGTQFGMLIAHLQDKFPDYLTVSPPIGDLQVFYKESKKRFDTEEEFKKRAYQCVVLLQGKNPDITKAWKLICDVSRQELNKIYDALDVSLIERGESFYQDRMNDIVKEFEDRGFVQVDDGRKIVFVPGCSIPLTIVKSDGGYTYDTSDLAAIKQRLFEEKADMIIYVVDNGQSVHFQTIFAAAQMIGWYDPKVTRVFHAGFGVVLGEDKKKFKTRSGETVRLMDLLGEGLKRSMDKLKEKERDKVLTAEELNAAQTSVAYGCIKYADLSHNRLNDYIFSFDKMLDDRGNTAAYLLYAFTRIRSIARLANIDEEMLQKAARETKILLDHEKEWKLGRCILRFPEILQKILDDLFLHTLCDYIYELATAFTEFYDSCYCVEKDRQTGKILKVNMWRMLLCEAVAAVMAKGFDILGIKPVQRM
Chain of UniProt Q9NSI8 (Q9NSI8 whole entry, looked up): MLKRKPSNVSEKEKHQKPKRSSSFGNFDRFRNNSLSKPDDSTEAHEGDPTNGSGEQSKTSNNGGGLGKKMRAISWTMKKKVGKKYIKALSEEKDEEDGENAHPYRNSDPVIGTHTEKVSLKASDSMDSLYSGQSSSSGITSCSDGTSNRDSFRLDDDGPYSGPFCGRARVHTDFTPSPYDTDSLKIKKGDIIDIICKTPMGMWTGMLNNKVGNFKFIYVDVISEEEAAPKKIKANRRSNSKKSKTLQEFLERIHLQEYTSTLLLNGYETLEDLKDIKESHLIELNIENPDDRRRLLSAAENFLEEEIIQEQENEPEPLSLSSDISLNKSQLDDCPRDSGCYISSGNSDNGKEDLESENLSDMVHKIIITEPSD
Chain of UniProt Q9NX18 (Q9NX18 whole entry, looked up): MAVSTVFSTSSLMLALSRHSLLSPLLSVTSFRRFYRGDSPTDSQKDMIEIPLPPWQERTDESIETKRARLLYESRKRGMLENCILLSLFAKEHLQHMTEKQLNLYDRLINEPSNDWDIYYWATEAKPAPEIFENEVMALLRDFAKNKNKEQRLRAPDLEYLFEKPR

Target	log2 fold change [1]	log2 fold change [2]	log2 fold change [3]	log2 fold change [4]	log2 fold change [5]	log2 fold change [6]	log2 fold change [7]	log2 fold change [8]	log2 fold change [9]	log2 fold change [10]
RBM8A (UniProt Q9Y5S9)	-0.021	-0.014	0.012	-0.008	-0.076	0.024	-0.069	-0.035	0.025	0.003
RUNX1 isoform 8 (UniProt Q01196)	0.122	0.081	-0.03	0.048	-0.001	0.032	0.131	-0.033		
RARS (UniProt P54136)	0.023	0.011	-0.169	-0.007	0.019	0	-0.046	-0.005	0.07	-0.155
RPS18 (UniProt P62269)	-0.126	-0.088	-0.211	0.039	-0.037	-0.089	-0.024	0	0.097	-0.144
RAF1 isoform 2 (UniProt P04049)	-0.048	0.08	-0.129	0.04	0.197	0.02	0.513 (active)	0.01	-0.121	0.022
RAB33B (UniProt Q9H082)	0.059	0.031	0.028	-0.029	-0.08	-0.012	-0.079	0.025	-0.016	0.118
RPS19 (UniProt P39019)	-0.141	-0.102	-0.274	0.057	-0.082	-0.044	-0.026	-0.015	0.094	-0.145
RTN4IP1 (UniProt Q8WWV3)	0.016	0	0.041	0.066	0.048	-0.08	0.014	0.027	-0.064	0.074
SCD (UniProt O00767)	0.022	-0.256	0.143	-0.008	0.024	0.04	-0.059	-0.006	0.126	0.023
RECQL (UniProt P46063)	-0.019	0.072	0.066	-0.005	0.046	0.004	-0.004	-0.003	-0.062	0.01
SIDT2 isoform 2 (UniProt Q8NBJ9)	0.007	0.026	-0.027	0.004	0.042	0.087	-0.053	0.038	0.002	0.053
RPS16 (UniProt P62249)	-0.166	-0.108	-0.258	0.049	-0.075	-0.043	-0.049	0.002	0.025	-0.2
RTF2 (UniProt Q9BY42)	0.026	0.063	0.035	-0.049	-0.049	-0.023	-0.035	-0.02	-0.074	0.045
SEC31A (UniProt O94979)	0.049	0.023	0.006	-0.025	0.094	0.016	-0.045	0.023	-0.06	-0.025
RALA (UniProt P11233)	0.087	-0.005	0.033	-0.05	0.005	0.056	-0.076	-0.045	-0.066	0.104
RDH13 (UniProt Q8NBN7)	0.019	-0.004	0.082	0.01	0.127	-0.024	0.005	0.007	0.05	0.007
SLC1A5 (UniProt Q15758)	-0.001	0.003	0.043	0.002	-0.051	0.006	0.075	-0.046	-0.052	0.089
SHCBP1 (UniProt Q8NEM2)	-0.013	-0.029	-0.027	0.018	0.137	0.028	-0.104	0.054	0.127	-0.128
SLC19A1 (UniProt P41440)	-0.023	0.029	0.159	0.022	-0.006	0.103	0.118	-0.008	-0.009	0.08
RPS4X (UniProt P62701)	-0.177	-0.092	-0.37	0.054	-0.042	-0.033	-0.043	0.043	0.076	-0.221
SCAF11 (UniProt Q99590)	-0.074	-0.09	-0.16	0.03	-0.134	-0.076	-0.014	-0.068	0.125	-0.035
SDHAF2 (UniProt Q9NX18)	-0.021	0.304 (active)	0.083	0.018	-0.102	0.051	-0.035	0.114	0.068	-0.091
SCAMP2 (UniProt H3BUB6)	0.182	-0.331	-0.143	0.039	0.372	-0.163	-0.281	-0.143	0.218	-0.003
RALY (UniProt Q9UKM9)	0.018	-0.072	-0.541	0.189	-0.144	0.154	-0.11	0.038	0.008	-0.22
SDHC (UniProt Q99643)	-0.017	0.033	-0.015	0.033	-0.013	0.17	0.104	0.102	0.008	0.02
SESN2 (UniProt P58004)	0.154	0.108	-0.039	-0.003	0.016	0.007	-0.009	-0.008	-0.041	-0.109
RPL38 (UniProt P63173)	0.024	-0.05	-0.148	0.026	-0.102	-0.025	-0.027	0.026	0.033	-0.106
SAMSN1 isoform 3 (UniProt Q9NSI8)	0.027	0.012	-0.006	0.001	0.037	0.021	-0.009	-0.022	0.007	-0.114
RETSAT (UniProt Q6NUM9)	0.044	-0.149	0.132	0.502 (active)	0.052	0.002	0.056	0.144	-0.126	0.194
SIRT2 (UniProt Q8IXJ6)	0.03	0.055	0.001	0.054	-0.113	0.017	0.051	0.029	0.025	0.016
